# The full list was thinned out, with hits kept by preference.
# Dicer inh: blocks human Dicer maturation of pre-miR-21; Q9UPY3; cat-ELCCA pre-miR-21 Dicer processing, chemiluminescence; stronger effect = higher value; z-score at 25 µM; hit rate 6% among 47,000; in the data active = z-score above about 3, passing the limit was not always enough;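 note: plate controls were vehicle for no effect and no enzyme for full effect; higher signal means more uncleaved substrate so more Dicer inhibition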
# * = called active by the depositor.
SMILES,Dicer inh
COc1ccc(-c2cn3ccccc3n2)cc1Br,1.1
Cc1occc1-c1nnc(SCC(=O)O)o1,3.36*
O=C(NC(=O)c1ccc(Oc2ccc(Cl)cc2)c([N+](=O)[O-])c1)Nc1ccccc1C(F)(F)F,0.23
O=C(c1ccco1)c1cn(CCOc2ccc(F)cc2)c2ccccc12,1.61
S=c1[nH]nc(Cc2ccccc2)n1C1CCCCC1,0.77
COc1cccc(-c2cnc(NCc3ccc(Br)cc3)n2C)c1,0.77
Cn1c(=O)c2c(-c3ccc(F)cc3)cc(-c3cccc(F)c3)nc2n(C)c1=O,2.23
c1ccc(-c2cc(-c3ccccc3)c(N3CCCC3)nn2)cc1,-0.94
Cc1ccc(-c2cc3nccc(-c4cc(C)ccc4O)n3n2)cc1,-2.04
N#CC(C(=O)c1ccccc1)=C1SCCCS1,1.68
CC(=O)ON1C(=O)c2cccc3cccc(c23)C1=O,1.23
Nc1nc2c(nc(N3CCN(c4ccccc4)CC3)n2[C@H]2O[C@@H](CO)[C@H](O)[C@@H]2O)c(=O)[nH]1,-0.68
CCCC1/C(=N\O)CC(c2ccccc2)NC1c1ccccc1 (centres undefined),-0.61
O=C(Nc1cccc(-c2nc3cc(Cl)ccc3o2)c1)c1ccc([N+](=O)[O-])o1,2.49
Cc1cc(F)ccc1S(=O)(=O)Nc1ccc2oc(=O)sc2c1,7.85*
O=C(O)CS(=O)(=O)/C=C/c1ccccc1,18.6*
Cc1ccc(O)c(-c2ccnc3cc(-c4ccccc4)nn23)c1,1.11
Cc1noc(C(F)(F)F)c1-c1nnc(-c2cccc(C(F)(F)F)c2)o1,1.79
CCOC(=O)c1cncc(C(=O)OCC)c1,0.16
COc1ccc(Oc2c(C(F)(F)F)oc3c(CN4CCCCC4)c(O)ccc3c2=O)cc1,-0.53
Cc1ccc(S(=O)(=O)N2CCN(Cc3cc(C(C)C)ccc3O)CC2)cc1,0.25
O=C(c1cnc2cc(-c3ccc(Cl)cc3)nn2c1)c1ccccc1O,-0.69
N#CC(C(=O)c1cccs1)=C1SCCS1,3.79*
Cc1cc(Cl)ccc1NC(c1cccnc1)c1ccc2cccnc2c1O (centres undefined),11.3*
CSC1=NNC(c2nn(C)cc2Cl)S1 (centres undefined),-0.28
SMILES,Dicer inh
O=C(Nc1ccc(S(=O)(=O)NC23CC4CC(CC(C4)C2)C3)cc1)c1ccc(Cl)cc1,0.54
COC(=O)c1ccc(C2Nc3c(OC)cc(OC)cc3C3C=CCC32)cc1 (centres undefined),1.62
Cn1c(=O)c2c(nc(N/N=C/c3ccccc3)n2Cc2ccccc2)n(C)c1=O,1.18
O=C1OC(Nc2ccc([N+](=O)[O-])cn2)c2ccccc21 (centres undefined),-0.83
N#Cc1nc(COc2ccccc2Cl)oc1N1CCOCC1,0.78
Cc1ccc(C2Nc3ccccc3NC3=C2C(=O)CC(c2cccs2)C3)cc1 (centres undefined),3.24*
Cc1cc(C)c(Nc2nc(-c3cc(-c4ccccc4)no3)cs2)c(C)c1,-0.11
Cc1ccc(C(=O)Nc2cnc3sc(C)nn3c2=O)cc1,4.79*
C/C(=N\Nc1nc(C(C)(C)C)cs1)c1cc2cc(Cl)ccc2o1,-1.08
Cc1cccn2cc(-c3ccc(NS(=O)(=O)c4ccccc4)cc3)nc12,1.51
Cc1cc(N2CCOCC2)nc(N2CCOCC2)n1,0.53
CCc1sc(C2C(C(=O)OC)=C(C)NC3=C2C(=O)CC(C)(C)C3)cc1Br (centres undefined),-0.2
O=[N+]([O-])c1ccc2c3c(ccc(Br)c13)CC2,3.34*
COc1cc(C2C(C(=O)OC(C)C)=C(C)Nc3nc4ccccc4n32)ccc1O (centres undefined),2.85
O=C(O)CCCNc1n[nH]c(=O)[nH]c1=O,2.4
Nc1ccccc1SC1CC(=O)N(c2cccc(Br)c2)C1=O (centres undefined),0.08
CCOC(=O)c1c(NC(=O)c2cccs2)sc2c1CCCC2,-1.06
O=C(NCc1cccs1)c1cnn2c1NC(c1ccc(Br)cc1)CC2C(F)(F)F (centres undefined),5.72*
Cn1c(-c2ccc(Cl)cc2)cnc1NCc1ccccc1F,3.23*
CCOC(=O)Cn1c(=O)c2cnc3c(c(C)nn3C)c2n1C,-0.24
CC(=O)Oc1ccc(C2C(C(=O)OC3CCCCC3)=C(C)NC3=C2C(=O)CC(C)(C)C3)cc1 (centres undefined),-0.4
Cc1cccnc1N1C(=O)C2C3c4ccccc4C(c4ccccc43)C2C1=O (centres undefined),0.69
O=S(=O)(c1ccccc1)n1ccc(-c2cnc3cc(Cl)c(Cl)cc3n2)c1,0.74
Cn1c(=O)n(CC(=O)O)c(=O)c2c1nc1n2CCN1c1ccc(F)cc1,5.44*
O=C1SC(Nc2ccc(F)cc2)C(=O)N1c1ccccc1 (centres undefined),1.91
SMILES,Dicer inh
O=C(NCCCCO)OCC1c2ccccc2-c2ccccc21,-0.56
N#Cc1nc(COc2cccc(Cl)c2)oc1N1CCCCC1,3.85*
CCN(Cc1c(C(=O)O)nnn1-c1nonc1N)c1ccccc1,2.64
CCOc1ncnc2c1sc1nc(C)cc(C)c12,1.12
Cc1ccc(CC2CC(=O)N(c3ccccn3)C2=O)cc1 (centres undefined),-0.76
Cc1ccc(S(=O)(=O)Nc2ccc(O)c3cccnc23)cc1,3.31*
COc1ccc(NS(=O)(=O)c2ccc(NS(=O)(=O)c3ccccc3)cc2)nn1,-0.12
O=C(CN1C(=O)/C(=C\c2ccc(F)cc2)N=C1c1ccccc1)c1ccco1,3.77*
O=C(C1=NNCC1c1ccccc1)c1ccccc1 (centres undefined),-0.12
CC(C)C[C@H](NC(=O)c1ccc(Cl)cc1Cl)C(=O)O,2.21
COC(=O)c1cc(/C=N/NS(=O)(=O)c2ccc(C)cc2)cn1C,-2.31
CCSCCOC(=O)C1=C(C)NC2=C(C(=O)CC(C)(C)C2)C1c1ccsc1 (centres undefined),10.5
Clc1ccc(OCc2nn3c(Cc4ccccc4)nnc3s2)cc1,-1.75
CCOC(=O)NC(=S)N1CCCC1,0.5
COc1cc(-c2cc(O)c3c(C)oc(C)c3c(=O)c2)ccc1O,1.51
O=S(=O)(Nc1ccc2c(c1)OCO2)c1ccc(Cl)cc1,-0.39
Fc1cccc(Cl)c1CN1CCN(CCCNc2nc(-c3ccccc3)ns2)CC1,-0.74
COc1ccc(S(=O)(=O)Nc2ccc3oc(=O)sc3c2)cc1OC,3.44*
Cc1cnn2c3c(cnc12)C(=O)c1ccccc1-3,0.42
Cc1noc(C)c1-c1nc(CSc2n[nH]c(=O)n2C(C)c2ccccc2)no1 (centres undefined),1.06
CN(C)c1nc(-c2ccccc2)nc(-c2ccccc2)c1C#N,-0.97
Cc1ccc(-c2cc(C(F)(F)F)n3ncc(C(=O)Nc4ccc5c(c4)OCO5)c3n2)cc1,-0.12
O=C(Nc1sc2c(c1C(=O)Nc1ccccc1)CCCC2)c1ccco1,3.18*
Cc1cc2n(n1)C(c1ccc3c(c1)OCO3)Nc1c(C)cccc1-2 (centres undefined),3.12*
COc1ccc2ccccc2c1Br,-1.28
CC(=O)Nc1ccc(S(=O)(=O)Nc2ncccn2)cc1,-0.86
CCc1ccnc(NC(=O)Nc2c(Br)cc(C(C)C)cc2Br)c1,1.31
FC(F)(F)c1cc(-c2cccs2)nc2c(-c3ccccc3)cnn12,0.49

# Compound activity from PubChem BioAssay.
